According to PubChem BioAssay:

Columns and labels:
[1] = tested on: Human papillomavirus type 1a protein E7 (residues 44-93); assay: HPV1a E7 fragment binders on microarrays, primary screen, biochemical, small-molecule microarray, residues 44-93, 635 nm fluorescence (AID 1108); conditions: small-molecule microarray binding, fluorescence 635 nm; higher = more signal;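 further: E7 fragment applied at 1 µg/mL in TBST for 1 h at 4 C; score combines spot fluorescence with its signal to noise ratio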
[2] = modulators of HCV replicon luciferase signal, primary screen, HCV replication inhibitor project, Huh7 cells, luciferase reporter (AID 1109); conditions: 48 h, higher = more signal;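 further: huh7 hepatoma cells harbouring a luciferase neomycin HCV replicon reporter; luciferase luminescence as measure of HCV replicon replication; test concentration not given here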
[3] = biological target: Left-right determination factor 2 (Homo sapiens) (UniProt O00292); assay: LEFTY2 binders on small-molecule microarrays, primary screen, biochemical, small-molecule microarray, 635 nm fluorescence scan (AID 1110); conditions: LEFTY2 binding, higher = more signal
Sequence of Left-right determination factor 2 (Homo sapiens) (O00292 whole entry, looked up): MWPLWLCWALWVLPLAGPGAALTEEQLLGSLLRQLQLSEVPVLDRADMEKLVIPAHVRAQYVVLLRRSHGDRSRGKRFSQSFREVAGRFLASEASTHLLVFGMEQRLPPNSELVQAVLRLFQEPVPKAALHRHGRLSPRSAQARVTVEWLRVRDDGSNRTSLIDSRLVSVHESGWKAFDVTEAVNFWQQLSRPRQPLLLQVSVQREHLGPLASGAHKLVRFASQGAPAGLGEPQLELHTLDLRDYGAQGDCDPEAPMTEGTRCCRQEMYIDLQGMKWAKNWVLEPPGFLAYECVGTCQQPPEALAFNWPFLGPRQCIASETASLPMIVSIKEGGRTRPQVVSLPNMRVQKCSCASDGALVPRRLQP

[4] = biological target: Calmodulin-1 (Homo sapiens) (UniProt P0DP23); assay: CALM1 binders on microarrays, EGTA buffer, profiling panel, biochemical, small-molecule microarray, Cy5-labelled CALM1 (AID 1111); conditions: Cy5-CALM1 binding fluorescence, higher = more signal;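 further: labelled calmodulin applied in Tris saline Tween buffer holding calcium plus EGTA and DTT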
[5] = biological target: Calmodulin-1 (Homo sapiens) (UniProt P0DP23); assay: calcium-bound CALM1 binders on microarrays, profiling panel, artefact control for SMM control-protein annotation, biochemical, small-molecule microarray, Cy5-labelled CALM1, plus calcium (AID 1112); conditions: Cy5-CALM1 binding fluorescence, higher = more signal;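 further: score merges spot fluorescence with signal to noise from triplicate slides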
[6] = small-molecule microarray binders of probe aWnt5a, primary screen, biochemical, biotinylated probe, 635/667 nm fluorescence (AID 1113); conditions: higher = more signal;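 further: score merges 667 nm fluorescence intensity with signal-to-noise per printed feature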
[7] = small-molecule microarray binders of probe aShh, primary screen, biochemical, biotinylated probe, 635/667 nm fluorescence (AID 1114); conditions: higher = more signal;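 further: probe is biotin-labelled aShh protein from a stem cell growth factor screen; measures binding of labelled protein to compounds printed on the slide; score merges feature fluorescence at 667 nm with signal-to-noise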
[8] = small-molecule microarray binders of probe aNog, primary screen, biochemical, biotinylated probe, 635/667 nm fluorescence (AID 1115); conditions: higher = more signal;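 further: probe is biotinylated aNog protein used at 0.15 µg/mL for 1 h at 4 C; z-score combines 667 nm fluorescence of each spot with its signal to noise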
[9] = biological target: Torsin-1A-interacting protein 1 (Homo sapiens) (UniProt Q5JTV8); assay: LAP1 binders from COS7 cell lysate, primary screen, small-molecule microarray, 635/667 nm fluorescence (AID 1116); conditions: COS7-hLAP1 lysate binding, 635 nm fluorescence, higher = more signal
Sequence of Torsin-1A-interacting protein 1 (Homo sapiens) (Q5JTV8 whole entry, looked up): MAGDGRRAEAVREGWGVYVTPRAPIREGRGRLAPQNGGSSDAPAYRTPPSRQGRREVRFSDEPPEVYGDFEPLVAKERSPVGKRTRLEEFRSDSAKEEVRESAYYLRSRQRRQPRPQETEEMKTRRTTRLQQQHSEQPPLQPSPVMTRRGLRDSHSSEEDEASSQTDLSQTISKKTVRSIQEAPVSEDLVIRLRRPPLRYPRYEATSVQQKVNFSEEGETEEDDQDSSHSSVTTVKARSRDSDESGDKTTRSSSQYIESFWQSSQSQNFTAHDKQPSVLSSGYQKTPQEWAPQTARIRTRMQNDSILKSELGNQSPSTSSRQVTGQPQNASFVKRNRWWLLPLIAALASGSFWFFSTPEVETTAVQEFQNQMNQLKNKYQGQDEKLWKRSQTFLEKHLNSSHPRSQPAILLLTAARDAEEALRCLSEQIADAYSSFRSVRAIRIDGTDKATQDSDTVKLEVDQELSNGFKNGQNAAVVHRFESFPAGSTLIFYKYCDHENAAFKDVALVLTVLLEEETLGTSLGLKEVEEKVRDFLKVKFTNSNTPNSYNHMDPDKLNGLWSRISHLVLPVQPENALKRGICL

[10] = biological target: Alpha-bungarotoxin (Bungarus multicinctus) (UniProt P60615); assay: alpha-bungarotoxin binders on microarray, profiling panel, artefact control for SMM control protein annotation, biochemical, small-molecule microarray, Alexa647 label, 635/667 nm fluorescence (AID 1117); conditions: alpha-BTX-A647 binding fluorescence, higher = more signal
Sequence of Alpha-bungarotoxin (Bungarus multicinctus) (P60615 whole entry, looked up): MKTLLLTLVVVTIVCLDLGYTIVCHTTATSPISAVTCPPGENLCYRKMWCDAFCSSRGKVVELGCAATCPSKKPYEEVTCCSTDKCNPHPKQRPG

## C=C(CCCC)/C(=C/C[C@@H](OC(=O)c1ccncc1)c1ccc(CO)o1)c1cnc2ccccc2c1
[1]
  composite z-score: -0.41
[2]
  z-score: -1.13
[3]
  composite z-score: 1.48
[4]
  composite z-score: 1.38
[5]
  composite z-score: -0.0149
[6]
  composite z-score: 0.0973
[7]
  composite z-score: 0.213
[8]
  composite z-score: 0.889
[9]
  composite z-score: 2.1
[10]
  composite z-score: 2.29

## CCOC(=O)[C@H]1C/C=C/C[C@H](C(=O)OCC)C(=O)O[C@H]2[C@@H](OC)O[C@H](CO)[C@@H](OC(=O)Nc3ccc(Br)cc3)[C@@H]2OC1=O
[1]
  composite z-score: 0.205
[2]
  z-score: -3.56
[3]
  composite z-score: 0.561
[4]
  composite z-score: 1.64
[5]
  composite z-score: 0.155
[6]
  composite z-score: -0.0704
[7]
  composite z-score: 0.0515
[8]
  composite z-score: 1.5
[9]
  composite z-score: 0.396
[10]
  composite z-score: 0.465

## O=C(O)[C@@H]1Cc2c([nH]c3ccccc23)[C@@H](c2ccccc2)N1
[1]
  composite z-score: 0.681
[2]
  z-score: -0.161
[3]
  composite z-score: 0.414
[4]
  composite z-score: -0.106
[5]
  composite z-score: -0.568
[6]
  composite z-score: -0.141
[7]
  composite z-score: -0.124
[8]
  composite z-score: -0.013
[9]
  composite z-score: 0.3
[10]
  composite z-score: 0.236

## CC/C=C/C(=O)N(C[C@@H]1CCCO1)[C@@H]1CC(C(=O)NCCO)=C[C@H](Oc2c(I)cc(CO)cc2OC)[C@H]1O
[1]
  composite z-score: -0.2
[2]
  z-score: -0.277
[3]
  composite z-score: 0.208
[4]
  composite z-score: -0.33
[5]
  composite z-score: 0.0262
[6]
  composite z-score: 0.497
[7]
  composite z-score: 0.138
[8]
  composite z-score: 0.124
[9]
  composite z-score: 0.371
[10]
  composite z-score: 0.515

## COC(=O)C[C@H]1O[C@]2(C(=O)N(Cc3ccccc3)c3ccc(I)cc32)[C@@H](C)[C@@H]1[Si](C)(C)c1ccc(OC)cc1
[1]
  composite z-score: -1.02
[2]
  z-score: 0.486
[3]
  composite z-score: -0.0651
[4]
  composite z-score: 0.267
[5]
  composite z-score: 0.286
[6]
  composite z-score: -0.0462
[7]
  composite z-score: 0.0062
[8]
  composite z-score: -0.208
[9]
  composite z-score: -0.267
[10]
  composite z-score: 0.13

## C=CCN1C(=O)[C@@]2(O[C@@H](CCn3cc([C@H](O)c4ccccc4)nn3)[C@H]([Si](C)(C)c3ccc(OC)cc3)[C@H]2C)c2cc(N3CCOC3=O)ccc21
[1]
  composite z-score: -0.0922
[2]
  z-score: -3.71
[3]
  composite z-score: -0.125
[4]
  composite z-score: 0.0419
[5]
  composite z-score: 0.462
[6]
  composite z-score: -0.0754
[7]
  composite z-score: -0.2
[8]
  composite z-score: -0.0428
[9]
  composite z-score: 0.559
[10]
  composite z-score: -0.577

## CC[C@@H]1C=C(C(=O)O)[C@H](c2ccccc2)N1S(=O)(=O)c1ccc([N+](=O)[O-])cc1
[1]
  composite z-score: 0.672
[2]
  z-score: -0.661
[3]
  composite z-score: -0.52
[4]
  composite z-score: 0.354
[5]
  composite z-score: 0.202
[6]
  composite z-score: -0.0512
[7]
  composite z-score: -0.138
[8]
  composite z-score: -0.321
[9]
  composite z-score: 1.41
[10]
  composite z-score: 0.427

## CC(c1ccccc1)C(O)C1C=CC2C(=O)N(C)C(=O)C2N1N(c1ccccc1)c1ccccc1 (stereo not given)
[1]
  composite z-score: -0.304
[2]
  z-score: 0.37
[3]
  composite z-score: -0.789
[4]
  composite z-score: 1.08
[5]
  composite z-score: 0.723
[6]
  composite z-score: -0.0057
[7]
  composite z-score: 0.809
[8]
  composite z-score: 0.332
[9]
  composite z-score: 0.765
[10]
  composite z-score: -0.212

## COc1ccc([Si](C)(C)[C@@H]2[C@@H](CCO)O[C@]3(C(=O)N(Cc4ccc(NC(=O)[C@H](C)O)cc4)c4ccccc43)[C@H]2C)cc1
[1]
  composite z-score: 1.39
[2]
  z-score: -5.23
[3]
  composite z-score: 0.0969
[4]
  composite z-score: 0.805
[5]
  composite z-score: -0.0051
[6]
  composite z-score: -0.12
[7]
  composite z-score: -0.0626
[8]
  composite z-score: 0.0169
[9]
  composite z-score: 0.694
[10]
  composite z-score: 0.94

## COC(=O)[C@@]1(Cc2ccccc2)[C@H]2c3cc(C(=O)N4CCCC4)n(CCN4CNCC4=O)c3C[C@H]2CN1C(=O)c1ccccc1
[1]
  composite z-score: 0.871
[2]
  z-score: -0.857
[3]
  composite z-score: 0.172
[4]
  composite z-score: 1.91
[5]
  composite z-score: 0.265
[6]
  composite z-score: -0.0519
[7]
  composite z-score: -0.288
[8]
  composite z-score: -0.197
[9]
  composite z-score: 0.911
[10]
  composite z-score: 0.98

## CN(C)C(=O)[C@@]1(Cc2ccccc2N=[N+]=[N-])N=C(c2ccc(OCCCO)cc2)O[C@H]1c1ccccc1CN=[N+]=[N-]
[1]
  composite z-score: 0.646
[2]
  z-score: -2.12
[3]
  composite z-score: 0.048
[4]
  composite z-score: 2.51
[5]
  composite z-score: 1.22
[6]
  composite z-score: 0.13
[7]
  composite z-score: 0.721
[8]
  composite z-score: 1.78
[9]
  composite z-score: 3.11
[10]
  composite z-score: 2.96

## [N-]=[N+]=NCc1ccccc1[C@H]1OC(c2ccc(OCCCO)cc2)=N[C@@]1(Cc1ccccc1N=[N+]=[N-])C(=O)NCc1ccccc1
[1]
  composite z-score: 0.716
[2]
  z-score: -2.02
[3]
  composite z-score: -0.334
[4]
  composite z-score: 1.54
[5]
  composite z-score: 0.642
[6]
  composite z-score: 0.239
[7]
  composite z-score: 0.407
[8]
  composite z-score: 0.57
[9]
  composite z-score: 0.447
[10]
  composite z-score: 1.71

## CC1=C([C@H](O)CCc2ccccc2)[C@H](CO)[C@@H]2C(=O)N(Cc3ccccc3)C(=O)[C@@H]2C1
[1]
  composite z-score: 0.0933
[2]
  z-score: -0.266
[3]
  composite z-score: 0.334
[4]
  composite z-score: 0.62
[5]
  composite z-score: -0.503
[6]
  composite z-score: -0.0644
[7]
  composite z-score: -0.289
[8]
  composite z-score: -0.27
[9]
  composite z-score: 0.421
[10]
  composite z-score: 1.71
